# Measured values as given in the supplement of paper PMC11732987, “Enantioselective OTUD7B fragment discovery through chemoproteomics screening and high-throughput optimisation” (Communications Chemistry, 2025).
# A number with no mark means an inactive call.
# Experiments:
# Assay in all cases: log2 ratio of Biotin-Ahx-Ub-VS probe labelling (fragment/DMSO); higher = less target engagement (more negative = stronger competition), active = hit call of the paper (q ≤ 0.05, log2 ratio ≤ -1)
# Conditions in all cases: compound concentration: 200 uM; treatment time: 3 h
# [1] = biological target: T1, USP19 (UniProt O94966)
# T1 sequence (whole entry): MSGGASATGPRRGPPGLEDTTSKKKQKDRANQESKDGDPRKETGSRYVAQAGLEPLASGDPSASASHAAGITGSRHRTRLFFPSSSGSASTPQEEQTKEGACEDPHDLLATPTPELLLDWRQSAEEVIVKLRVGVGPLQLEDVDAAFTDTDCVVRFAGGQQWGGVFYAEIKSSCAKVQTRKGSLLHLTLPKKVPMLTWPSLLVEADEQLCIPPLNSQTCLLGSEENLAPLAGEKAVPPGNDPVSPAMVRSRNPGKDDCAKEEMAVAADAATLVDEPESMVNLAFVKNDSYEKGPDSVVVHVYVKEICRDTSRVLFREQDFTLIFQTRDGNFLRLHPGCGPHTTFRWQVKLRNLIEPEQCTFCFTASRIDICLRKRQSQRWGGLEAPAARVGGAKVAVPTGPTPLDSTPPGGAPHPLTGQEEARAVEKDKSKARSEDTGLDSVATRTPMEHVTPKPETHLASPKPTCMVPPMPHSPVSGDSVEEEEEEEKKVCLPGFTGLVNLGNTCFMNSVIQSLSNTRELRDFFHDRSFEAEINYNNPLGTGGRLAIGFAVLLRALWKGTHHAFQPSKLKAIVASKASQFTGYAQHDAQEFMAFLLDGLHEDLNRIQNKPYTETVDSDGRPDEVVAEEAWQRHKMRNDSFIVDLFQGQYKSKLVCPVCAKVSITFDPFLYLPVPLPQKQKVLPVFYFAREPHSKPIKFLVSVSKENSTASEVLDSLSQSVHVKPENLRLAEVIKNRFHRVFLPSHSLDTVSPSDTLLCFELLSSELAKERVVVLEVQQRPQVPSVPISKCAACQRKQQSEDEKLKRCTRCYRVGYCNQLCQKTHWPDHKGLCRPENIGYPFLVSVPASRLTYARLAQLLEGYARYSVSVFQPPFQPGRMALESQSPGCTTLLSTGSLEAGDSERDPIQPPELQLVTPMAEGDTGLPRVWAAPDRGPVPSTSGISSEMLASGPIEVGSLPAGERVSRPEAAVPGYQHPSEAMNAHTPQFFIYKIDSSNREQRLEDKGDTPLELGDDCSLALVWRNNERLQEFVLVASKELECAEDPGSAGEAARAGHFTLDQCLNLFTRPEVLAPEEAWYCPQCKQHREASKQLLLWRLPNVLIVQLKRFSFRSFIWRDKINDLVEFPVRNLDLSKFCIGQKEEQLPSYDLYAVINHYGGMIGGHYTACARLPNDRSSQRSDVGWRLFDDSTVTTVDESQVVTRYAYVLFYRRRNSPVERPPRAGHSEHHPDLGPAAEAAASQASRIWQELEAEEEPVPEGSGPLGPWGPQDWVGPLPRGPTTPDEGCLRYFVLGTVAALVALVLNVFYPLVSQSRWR
# Summary of the method: (§1)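 Using Biotin-Ahx-Ub-VS at 0.5 µM final for 1 h, DUBs were labelled in HEK293T lysate (495 µg per sample) that had first been treated in triplicate with fragment at 200 µM or vehicle for 3 h. NeutrAvidin enrichment, LysC and trypsin digestion and diaPASEF LC-MS/MS followed. Spectronaut label-free quantities were global-median-normalised. Values are average log2 fragment/vehicle ratios by unpaired t-test, using proteins with ≥2 unique peptides.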
# [2] = biological target: T2, USP22 (UniProt Q9UPT9)
# T2 sequence (whole entry): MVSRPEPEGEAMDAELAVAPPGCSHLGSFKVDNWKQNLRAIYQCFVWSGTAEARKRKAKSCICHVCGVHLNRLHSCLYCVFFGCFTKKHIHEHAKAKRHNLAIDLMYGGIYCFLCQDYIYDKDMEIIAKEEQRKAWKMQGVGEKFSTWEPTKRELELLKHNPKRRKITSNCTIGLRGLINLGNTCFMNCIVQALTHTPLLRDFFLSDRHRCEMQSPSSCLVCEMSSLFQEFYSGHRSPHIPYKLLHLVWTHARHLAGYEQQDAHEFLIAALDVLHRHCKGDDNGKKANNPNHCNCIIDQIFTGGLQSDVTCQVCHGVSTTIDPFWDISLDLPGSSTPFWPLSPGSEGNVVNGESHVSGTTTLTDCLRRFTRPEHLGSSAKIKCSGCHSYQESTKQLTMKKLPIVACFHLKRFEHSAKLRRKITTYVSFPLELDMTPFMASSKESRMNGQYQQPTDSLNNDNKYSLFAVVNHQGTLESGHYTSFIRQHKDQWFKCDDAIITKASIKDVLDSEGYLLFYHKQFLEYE
# Summary of the method: as §1
# [3] = biological target: USP24 (UniProt Q9UPU5)
# USP24, sequence (Q9UPU5 whole entry): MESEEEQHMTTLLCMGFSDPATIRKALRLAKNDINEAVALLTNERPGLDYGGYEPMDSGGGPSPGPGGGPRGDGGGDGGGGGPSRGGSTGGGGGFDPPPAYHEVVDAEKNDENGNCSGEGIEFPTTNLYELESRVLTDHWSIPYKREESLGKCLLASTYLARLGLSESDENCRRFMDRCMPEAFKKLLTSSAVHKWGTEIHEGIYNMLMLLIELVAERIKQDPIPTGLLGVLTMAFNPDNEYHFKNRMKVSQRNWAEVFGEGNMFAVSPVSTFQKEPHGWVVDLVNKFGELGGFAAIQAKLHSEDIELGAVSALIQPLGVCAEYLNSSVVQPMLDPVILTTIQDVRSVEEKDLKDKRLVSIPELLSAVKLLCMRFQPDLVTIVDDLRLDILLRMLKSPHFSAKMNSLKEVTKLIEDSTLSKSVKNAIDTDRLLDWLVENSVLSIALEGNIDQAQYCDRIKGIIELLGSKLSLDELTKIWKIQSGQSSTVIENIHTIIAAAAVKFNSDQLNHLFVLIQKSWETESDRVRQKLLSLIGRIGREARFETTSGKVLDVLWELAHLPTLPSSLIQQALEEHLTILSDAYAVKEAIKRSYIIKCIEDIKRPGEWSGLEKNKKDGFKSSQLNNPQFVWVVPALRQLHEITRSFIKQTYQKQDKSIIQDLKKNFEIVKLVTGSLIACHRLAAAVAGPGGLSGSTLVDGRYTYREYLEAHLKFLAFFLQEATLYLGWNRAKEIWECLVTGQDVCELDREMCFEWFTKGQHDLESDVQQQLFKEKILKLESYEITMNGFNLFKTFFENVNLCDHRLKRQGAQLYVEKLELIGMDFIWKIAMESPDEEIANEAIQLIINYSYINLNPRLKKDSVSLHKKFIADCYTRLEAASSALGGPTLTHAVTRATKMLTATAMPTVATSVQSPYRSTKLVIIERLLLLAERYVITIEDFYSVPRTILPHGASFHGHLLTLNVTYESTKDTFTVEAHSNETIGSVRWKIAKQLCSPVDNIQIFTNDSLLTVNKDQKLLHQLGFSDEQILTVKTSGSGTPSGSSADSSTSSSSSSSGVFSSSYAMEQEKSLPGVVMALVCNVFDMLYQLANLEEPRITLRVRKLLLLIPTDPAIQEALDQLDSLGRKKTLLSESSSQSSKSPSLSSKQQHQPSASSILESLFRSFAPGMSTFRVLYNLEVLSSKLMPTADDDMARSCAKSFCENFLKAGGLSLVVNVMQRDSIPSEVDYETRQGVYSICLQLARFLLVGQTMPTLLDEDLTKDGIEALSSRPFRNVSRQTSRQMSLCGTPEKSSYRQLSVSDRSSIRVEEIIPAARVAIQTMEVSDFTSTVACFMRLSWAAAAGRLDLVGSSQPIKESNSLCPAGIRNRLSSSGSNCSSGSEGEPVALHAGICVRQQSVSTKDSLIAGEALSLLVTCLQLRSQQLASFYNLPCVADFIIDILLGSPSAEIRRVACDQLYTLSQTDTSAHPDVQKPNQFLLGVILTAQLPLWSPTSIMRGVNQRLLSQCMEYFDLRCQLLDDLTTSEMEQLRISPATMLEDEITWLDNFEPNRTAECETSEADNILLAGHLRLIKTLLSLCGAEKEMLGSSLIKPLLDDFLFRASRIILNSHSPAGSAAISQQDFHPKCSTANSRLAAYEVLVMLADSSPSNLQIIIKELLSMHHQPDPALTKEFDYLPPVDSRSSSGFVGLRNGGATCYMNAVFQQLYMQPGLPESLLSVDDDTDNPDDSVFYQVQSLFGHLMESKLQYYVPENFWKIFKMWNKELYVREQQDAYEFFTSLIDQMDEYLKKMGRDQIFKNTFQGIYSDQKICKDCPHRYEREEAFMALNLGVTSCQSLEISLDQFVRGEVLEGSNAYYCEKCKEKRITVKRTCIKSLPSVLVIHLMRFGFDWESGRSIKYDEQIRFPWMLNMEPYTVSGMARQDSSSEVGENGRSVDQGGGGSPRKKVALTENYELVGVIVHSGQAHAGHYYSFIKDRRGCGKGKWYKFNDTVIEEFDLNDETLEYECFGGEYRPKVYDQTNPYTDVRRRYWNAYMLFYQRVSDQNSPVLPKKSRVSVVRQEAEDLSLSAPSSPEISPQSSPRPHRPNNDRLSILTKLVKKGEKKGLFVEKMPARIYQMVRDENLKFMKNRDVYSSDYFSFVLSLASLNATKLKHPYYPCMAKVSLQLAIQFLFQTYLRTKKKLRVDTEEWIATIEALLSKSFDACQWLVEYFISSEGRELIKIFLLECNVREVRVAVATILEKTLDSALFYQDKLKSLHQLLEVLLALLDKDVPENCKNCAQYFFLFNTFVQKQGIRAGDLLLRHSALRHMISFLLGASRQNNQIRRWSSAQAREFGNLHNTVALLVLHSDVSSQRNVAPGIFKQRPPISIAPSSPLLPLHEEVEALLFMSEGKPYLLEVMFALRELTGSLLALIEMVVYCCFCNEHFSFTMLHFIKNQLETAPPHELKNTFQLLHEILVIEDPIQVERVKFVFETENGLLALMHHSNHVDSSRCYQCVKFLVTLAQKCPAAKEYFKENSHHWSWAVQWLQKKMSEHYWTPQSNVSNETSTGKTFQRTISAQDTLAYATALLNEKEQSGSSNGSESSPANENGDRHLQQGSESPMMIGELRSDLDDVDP
# Summary of the method: as §1
# [4] = biological target: T3, USP25 (UniProt Q9UHP3)
# T3 sequence (whole entry): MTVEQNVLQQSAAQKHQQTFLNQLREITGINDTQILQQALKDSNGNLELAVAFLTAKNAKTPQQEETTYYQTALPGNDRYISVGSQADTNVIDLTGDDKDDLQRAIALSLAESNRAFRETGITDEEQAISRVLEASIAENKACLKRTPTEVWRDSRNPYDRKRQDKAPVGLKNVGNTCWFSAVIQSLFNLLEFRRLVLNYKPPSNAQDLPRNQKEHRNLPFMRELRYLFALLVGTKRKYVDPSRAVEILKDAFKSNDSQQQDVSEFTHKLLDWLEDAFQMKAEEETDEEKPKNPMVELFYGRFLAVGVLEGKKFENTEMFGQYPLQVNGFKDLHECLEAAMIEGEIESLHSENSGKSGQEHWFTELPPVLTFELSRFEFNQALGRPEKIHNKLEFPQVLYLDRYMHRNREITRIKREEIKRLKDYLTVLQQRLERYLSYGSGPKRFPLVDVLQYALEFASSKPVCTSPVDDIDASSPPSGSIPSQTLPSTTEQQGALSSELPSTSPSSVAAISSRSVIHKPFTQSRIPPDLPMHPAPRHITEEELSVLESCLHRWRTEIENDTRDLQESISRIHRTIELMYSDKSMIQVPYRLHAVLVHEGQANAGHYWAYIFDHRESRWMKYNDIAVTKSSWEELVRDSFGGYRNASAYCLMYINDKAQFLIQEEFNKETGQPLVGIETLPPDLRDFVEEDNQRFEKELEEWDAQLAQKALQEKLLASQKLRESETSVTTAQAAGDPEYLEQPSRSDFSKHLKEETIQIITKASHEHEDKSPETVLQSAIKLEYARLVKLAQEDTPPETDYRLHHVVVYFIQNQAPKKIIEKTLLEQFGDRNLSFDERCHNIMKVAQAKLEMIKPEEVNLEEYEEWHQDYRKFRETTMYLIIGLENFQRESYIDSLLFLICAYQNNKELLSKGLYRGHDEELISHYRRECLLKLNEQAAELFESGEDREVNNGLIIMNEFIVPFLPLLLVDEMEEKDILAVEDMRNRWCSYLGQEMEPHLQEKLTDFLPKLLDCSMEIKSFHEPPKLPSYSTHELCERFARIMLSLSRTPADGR
# Summary of the method: as §1
# [5] = biological target: T4, USP28 (UniProt Q96RU2)
# T4 sequence (whole entry): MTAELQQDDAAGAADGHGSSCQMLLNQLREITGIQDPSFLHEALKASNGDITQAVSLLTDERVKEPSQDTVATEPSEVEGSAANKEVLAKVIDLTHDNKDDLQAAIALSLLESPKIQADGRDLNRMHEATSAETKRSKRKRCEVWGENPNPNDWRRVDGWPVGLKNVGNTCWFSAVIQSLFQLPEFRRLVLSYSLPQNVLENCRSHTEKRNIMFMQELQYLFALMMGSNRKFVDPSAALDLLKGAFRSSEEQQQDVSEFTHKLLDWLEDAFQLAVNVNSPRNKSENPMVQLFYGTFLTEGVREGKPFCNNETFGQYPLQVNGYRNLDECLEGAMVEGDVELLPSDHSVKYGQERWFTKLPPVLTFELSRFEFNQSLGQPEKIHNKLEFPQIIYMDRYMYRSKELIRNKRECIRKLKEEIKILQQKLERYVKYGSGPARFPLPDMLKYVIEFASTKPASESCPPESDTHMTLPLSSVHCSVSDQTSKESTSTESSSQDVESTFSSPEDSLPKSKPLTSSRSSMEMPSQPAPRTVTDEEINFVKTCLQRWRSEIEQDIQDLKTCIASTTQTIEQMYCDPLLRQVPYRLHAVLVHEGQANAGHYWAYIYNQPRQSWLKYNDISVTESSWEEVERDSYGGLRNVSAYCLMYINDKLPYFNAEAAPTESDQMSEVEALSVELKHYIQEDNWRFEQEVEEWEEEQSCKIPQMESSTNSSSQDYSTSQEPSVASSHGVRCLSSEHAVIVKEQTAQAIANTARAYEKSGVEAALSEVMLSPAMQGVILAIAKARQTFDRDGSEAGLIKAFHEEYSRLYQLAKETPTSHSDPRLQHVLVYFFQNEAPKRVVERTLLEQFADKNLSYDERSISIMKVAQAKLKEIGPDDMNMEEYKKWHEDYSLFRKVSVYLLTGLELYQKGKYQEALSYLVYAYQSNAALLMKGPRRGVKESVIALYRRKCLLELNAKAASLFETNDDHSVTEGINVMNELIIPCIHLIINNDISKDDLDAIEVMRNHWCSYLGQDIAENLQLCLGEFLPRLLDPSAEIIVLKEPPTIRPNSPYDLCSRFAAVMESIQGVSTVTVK
# Summary of the method: as §1
compound,measurement,setting,value
CC1Cc2ccccc2N1C(=O)CCl (stereo not given),log2 ratio of Biotin-Ahx-Ub-VS probe labelling,[1],-0.643
same,log2 ratio of Biotin-Ahx-Ub-VS probe labelling,[2],-0.161
same,log2 ratio of Biotin-Ahx-Ub-VS probe labelling,[3],-1.61 (active)
same,log2 ratio of Biotin-Ahx-Ub-VS probe labelling,[4],-0.876
same,log2 ratio of Biotin-Ahx-Ub-VS probe labelling,[5],-0.929
